The list is not random: actives were taken first. Their share in the collection is about 19%.
IL-1B inflam inh = qHTS for Inhibitors of Inflammasome Signaling: IL-1-beta AlphaLISA Primary Screen; 360,000 compounds, 4.7% hits; AID 743279, 2014; THP-1 LPS/ATP IL-1B secretion, AlphaLISA, 16 h; active compounds read low; activity change, % at 57.5 µM; in the data active means activity change below about -50%; inconclusive means mostly about -30% to -49%
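Secreted IL-1B measured by AlphaLISA bead assay after 16 h compound exposure of THP-1 cells; compounds (final up to 57.5 uM) added 1 h before LPS (250 ng/mL) and ATP (1.25 mM) stimulation; lower signal means less secretion.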
TDP1 cell CPT = qHTS for Inhibitors of human tyrosyl-DNA phosphodiesterase 1 (TDP1): qHTS in cells in presence of CPT; chicken DT40 Tdp1-/-;hTDP1 cells + 20 nM CPT, ATP luminescence, 48 h; Potency, µM (highest dose often 46.2 µM), inactives show at the highest dose activity change, negative = growth inhibition, usual class: inhibitors; 420,000 compounds, 12% hits; further: potency means the concentration at half of the fitted maximal effect; nearly all actives have a fitted effect of over 55% in size
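Cell growth measured by CellTiter-Glo luminescence after a minimum 48 h, 37 C compound exposure with 20 nM CPT in Tdp1-knockout DT40 cells stably expressing hTDP1, seeded 400/well; qHTS titration format.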
HT1080-NT tox = qHTS for induction of synthetic lethality in tumor cells producing 2HG: qHTS for the HT-1080-NT fibrosarcoma cell line; Potency, µM (highest dose often 46.1 µM), without a hit: at the top dose activity, negative = less viability, most hits filed as cytotoxic; 360,000 compounds, 1.6% hits; AID 686970, 2013; HT-1080-NT fibrosarcoma viability, CellTiter-Glo ATP luminescence, 48 h;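 further: NT is the 2HG producing partner of a matched IDH1 knockdown line; potency means the concentration at half of the fitted maximal effect; 0% = DMSO-treated cells and -100% = media-only wells without cells; nearly all actives have a fitted effect of over 55% in size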
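Viability of the 2HG-overproducing fibrosarcoma line after 48 hours of compound exposure at 37 degrees C was determined by luminescence with CellTiter-Glo, and concentration-effect curves were then fitted and categorized.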
HT1080 IDH1KD tx = qHTS for induction of synthetic lethality in tumor cells producing 2HG: qHTS for the HT-1080-IDH1KD cell line; HT-1080 IDH1 knockdown viability, ATP luminescence, 48 h; Potency, µM (top dose mostly 46.1 µM), inactives show at the highest dose activity, negative = toxicity, usual class: cytotoxic; 360,000 compounds, 2% hits; AID 686971, 2013;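 further: potency means the concentration at half of the fitted maximal effect; 0% = DMSO wells and -100% = cell-free medium wells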
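CellTiter-Glo luminescence after 48 h compound exposure at 37 degrees C of IDH1-knockdown HT-1080 cells in 5% FBS RPMI. %Activity scaled between DMSO wells and cell-free media wells, with curves fitted and assigned curve classes.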
DT40 TDP1 no CPT = qHTS for Inhibitors of human tyrosyl-DNA phosphodiesterase 1 (TDP1): qHTS in cells in absence of CPT. AID 686978, 2013. DT40 Tdp1-/- hTDP1 cells, no CPT, ATP luminescence, 48 h. Potency, µM (doses to about 46.2 µM), for the others: top-dose activity change, negative = growth inhibition, actives largely listed as inhibitors. 420,000 compounds, 15% hits; further: potency means the concentration at half of the fitted maximal effect; nearly all actives have a fitted effect of over 55% in size
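Luminescent ATP content (CellTiter-Glo) served as the growth readout. Knockout chicken DT40 cells expressing human TDP1 were exposed to compounds without camptothecin for a minimum 48 hr at 37 °C.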
Numbers without * were called inactive; ? = inconclusive; . = no result given; [ ] = another dose, or the depositor's remark. Unless noted, the call rests on the fitted dose curve; in most records, active means well fitted curve in the direction sought with a large enough effect; inconclusive means small, poorly fitted or top-dose-only effect, or another doubt; inactive means no such curve, though single readings can be large; an effect the other way counts as inactive or inconclusive. Unless noted, on the % scale 0 is the no-effect control and ±100 the full control effect.

SMILES | IL-1B inflam inh | TDP1 cell CPT | HT1080-NT tox | HT1080 IDH1KD tx | DT40 TDP1 no CPT
CCCCNC(=S)N(C)/N=C/c1ccc(OCC(=O)Nc2c(C)cc(C)cc2C)c(OC)c1 | -9 | 13µM* | -27% | ? | 8.2µM*
COc1cc(NC(=O)c2cc(-c3cc(F)ccc3OC(C)C)n[nH]2)cc(OC)c1OC | ? | ? | ? | ? | 16µM*
COc1ccc(OCCn2c(C3CC(=O)N(c4ccc(F)cc4)C3)nc3ccccc32)cc1 (stereo unspecified) | . | 16µM* | . | . | 18µM*
Cc1sc(N)nc1C12CC3CC(CC(C3)C1)C2 | -52* | 6% | 0% | -20% | ?
S=C(Nc1ccc(Br)cc1)N1CCN(c2ccccn2)CC1 | 15 | -29% | -20% | -5% | -11%
O=C(Nc1ccc(N2CCN(C(=O)c3ccco3)CC2)cc1)c1ccc([N+](=O)[O-])cc1Cl | -5 | ? | -26% | -18% | 21µM*
CCc1nc2cc(CC(=O)O)ccc2o1 | 3 | 5% | 21% | 13% | -5%
O=[N+]([O-])c1ccc(Sc2ccccn2)nc1 | 9 | -1% | 5% | -16% | 12%
CC(=O)C(C(C)=O)c1c(Cl)c(O)c(O)c2c(C(=O)c3ccccc3)coc12 | -16 | 4.6µM* | ? | 12µM* | 3.7µM*
COc1ccc(NC(=O)C(c2ccccc2F)n2c(=O)c(-c3ccco3)nc3ccccc32)cc1 (stereo unspecified) | -15 | ? | -5% | -6% | ?
Cc1ccccc1Nc1nc(-c2cccnc2)nc2ccccc12 | -14 | ? | 7% | 4% | 21µM*
Cc1cc(C)nc(-c2cccc3c2OC(CNC(=O)c2ccc(Cn4nc(C)cc4C)cc2)C3)n1 (stereo unspecified) | . | 26%[9.04 µM] | . | . | -22%
CC1=C(C#N)C(c2cn(-c3ccccc3)nc2-c2cccs2)C(C#N)=C(C)N1 | -90* | -18% | ? | ? | -24%
COc1ccc(Cl)cc1NC(=O)C(C)N1CCN(c2ccccn2)CC1 (stereo unspecified) | -5 | ? | -21% | 0% | 18µM*
COCCNc1nnc(SCC(=O)Nc2sc3c(c2C(=O)c2ccccc2)CCCC3)s1 | ? | 21µM* | -25% | -24% | ?
O=C(CN1CCN(c2cccc(C(F)(F)F)c2)CC1)NCc1ccccc1 | -55* | -9% | -3% | -13% | ?
Cc1cccc(C)c1NC(=O)c1cc(S(=O)(=O)N2CCc3ccccc32)cn1C | 16 | -3% | 16% | 3% | -23%
CC1(C(=O)NS(=O)(=O)c2cccc(C#N)c2)CCN1C(=O)CCC1CCCC1 (stereo unspecified) | 27 | 3% | 19% | 10% | -12%
COc1ccc(/C=N/OCC(=O)NC(c2ccccc2)c2ccccc2)cc1OC | 0 | 5.2µM* | -7% | -14% | 6.5µM*
CCOC(=O)[C@]12CCCC=C1N(Cc1ccc3c(c1)OCO3)C(=O)[C@H](CC(=O)NCc1ccc(OC)c(OC)c1)C2 | -5 | ? | 3% | 8% | ?
O=C(O)CC1(CC(=O)Nc2ccc(Oc3cccc(C(F)(F)F)c3)nc2)CCCC1 | 0 | -9% | -9% | -23% | -19%
COc1ccccc1C(=O)N1CCN(c2cccc(Cl)c2)CC1 | 47 | 1.8µM* | 2.6µM* | 2.6µM* | 1.6µM*
O=C(Cn1c(=O)oc2ccccc21)Nc1ccccc1Cl | 3 | -2% | 4% | -1% | ?
C=Cc1ccc(C(=O)N2CCc3c(cnc(C)c3CNC(=O)c3ccc4c(c3)OCO4)C2)cc1 | . | -1%[9.04 µM] | . | . | -19%
O=C1N(Cc2cccc(Cl)c2)C[C@@H]2C[C@@H](c3cccc4cccnc34)N3CCC[C@@]123 | -28 | ? | ? | ? | ?
SMILES | IL-1B inflam inh | TDP1 cell CPT | HT1080-NT tox | HT1080 IDH1KD tx | DT40 TDP1 no CPT
CCn1cnc2cc(NCc3nc4ccccc4n3C)ccc21 | -6 | -15% | 8% | -14% | ?
CCOc1ccc(-c2c(C)nn3c(C)c(C(=O)NCCc4ccc(Cl)cc4)cnc23)cc1OCC | . | 15µM* | . | . | 6.5µM*
COc1ccc(OC)c(NC(=O)c2ccccc2NS(=O)(=O)c2cccc3cccnc23)c1 | 5 | 3% | -4% | -2% | 29µM*
CCN(CC)c1ccc(/C=C/C(=O)c2cccnc2)cc1 | 6 | ? | 15% | -8% | 21µM*
CCC(C)Sc1ccc(-c2nc3ccc(C)cn3c2NCc2ccccc2)cc1 (stereo unspecified) | ? | 23µM* | -12% | -10% | 16µM*
CC(C)(CNC(=O)c1cnn(-c2nccc(-c3ccccc3F)n2)c1C1CC1)N1CCOCC1 | . | -14%[9.04 µM] | . | . | ?
Cc1ccc(C2=NNC3(CCOC(C)(C)C3)S2)cc1 (stereo unspecified) | 26 | -18% | -3% | -19% | -20%
CC(=O)Nc1ccc(-c2nnc(SCc3ccccc3)n2C)cc1 | . | -40% | . | . | -10%
Cc1ccc(C(=O)CSC2=C(C#N)C(c3ccco3)C3=C(CC(C)(C)CC3=O)N2)cc1 (stereo unspecified) | -85* | 13µM* | -30% | ? | 10µM*
COc1cccc(CN2C(=O)c3ccccc3Sc3ccc(C(=O)N(C)Cc4ccccc4)cc32)c1 | . | ? | . | . | 18µM*
Cc1ccc(NC(=S)N(CCCN2CCCC2)Cc2cccn2Cc2ccc(Cl)cc2)cc1Cl | -53* | ? | ? | -8% | 6.5µM*
COc1ccc(Br)cc1CN1C(=O)c2ccccc2C1C(=O)NC1CCCCCC1 (stereo unspecified) | . | ? | . | . | -66%
O=C(COc1ccc(Cl)cc1)Nc1ccc(Cc2ccncc2)cc1 | -71* | ? | -1% | -19% | ?
O=C(CN1CC(c2ccccc2)CC1=O)N/N=C/c1cc(Br)ccc1O (stereo unspecified) | 71 | 8.2µM* | ? | ? | 6.5µM*
COc1ccc2nc3sc(C(=O)NCCN4CCc5ccccc5C4)cc3cc2c1 | 29 | 21µM* | -4% | 1% | 16µM*
CCCCNc1c(-c2ccc(OC)c(SC3CCCCC3)c2)nc2ccc(Cl)cn12 | -27 | 21µM* | 10% | -3% | 23µM*
CCCCOc1cccc(C(=O)N(Cc2ccc(Br)o2)C2CCS(=O)(=O)C2)c1 (stereo unspecified) | . | 18µM* | . | . | 16µM*
Cc1ccc(OCCNC(=O)c2ccc3ccccc3n2)cc1 | -3 | ? | -2% | -2% | ?
NS(=O)(=O)c1cccc(NC(=O)c2cccs2)c1 | -7 | 21µM* | 7% | 27% | ?

Source: PubChem BioAssay
